Read-out in assay [1]: Vascular endothelial growth factor receptor 2 (Homo sapiens) (UniProt P35968)
The experiment in a line: BSK_4H_VEGFRII: BioMAP Diversity Plus: 4H Assay for Vascular endothelial growth factor receptor 2 (VEGFR2) Biomarker Activity (AID 2283031).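 As to AC50: cell-surface VEGFR2 protein level quantified by ELISA.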 As to conditions: primary human endothelial cells (HUVEC); actives raise or lower the signal. The method in brief: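 Primary human umbilical vein endothelial cells (4H system), 24 h exposure; cell-surface VEGFR2 measured by ELISA. Bidirectional fitting versus DMSO; cytotoxicity checked in parallel by SRB total-protein staining.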

Read-out in assay [2]: Human Leukocyte Antigen - DR isotype (HLADR), HLA-DRA (gene 3122)
Description: BSK_BE3C_HLADR: BioMAP Diversity Plus: BE3C Assay for Human Leukocyte Antigen - DR isotype (HLADR) Biomarker Activity (AID 2283032). To be noted: primary human bronchial epithelial cells; actives raise or lower the signal. In a few lines:
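ELISA read-out of HLA-DR on human lung bronchial epithelial primary cells, measured 24 h post-dosing. Both increases and decreases were scored relative to DMSO vehicle.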

Read-out in assay [3]: Vascular cell adhesion molecule 1 (VCAM1), VCAM1 (gene 7412)
Description: BSK_4H_VCAM1: BioMAP Diversity Plus: 4H Assay for Vascular cell adhesion molecule 1 (VCAM1) Biomarker Activity (AID 2283033).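 As to outcome: cell-surface VCAM-1 protein measured by ELISA.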 As to conditions: primary human endothelial cells (HUVEC); actives raise or lower the signal. The method in brief:
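ELISA read-out of VCAM-1 on human umbilical vein endothelium 24 hours after chemical dosing; gain or loss of signal was fitted relative to DMSO, with sulforhodamine B staining of parallel cultures flagging overt cytotoxicity.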

Read-out in assay [4]: Interferon-gamma inducible Protein 10 (IP10), CXCL10 (gene 3627)
Description: BSK_BE3C_IP10: BioMAP Diversity Plus: BE3C Assay for Interferon-gamma inducible Protein 10 (IP10) Biomarker Activity (AID 2283034). As to conditions: primary human bronchial epithelial cells; actives raise or lower the signal. In a few lines: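 Chemical is dosed onto human lung bronchial epithelial primary cells, cultures are incubated 24 h, and IP-10 is then quantified by ELISA. Gain or loss of signal is fitted in both directions relative to DMSO.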

Read-out in assay [5]: Monokine induced gamma interferon (MIG), CXCL9 (gene 4283)
The experiment in a line: BSK_BE3C_MIG: BioMAP Diversity Plus: BE3C Assay for Monokine induced gamma interferon (MIG) Biomarker Activity (AID 2283035). To be noted: primary human bronchial epithelial cells; actives raise or lower the signal. The method in brief:
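MIG level was determined by ELISA after 24 h chemical treatment of primary human bronchial epithelial cells. Values were fitted bidirectionally with DMSO as the negative control and activity baseline.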

Read-out in assay [6]: Transforming growth factor beta 1 (TGFb1), TGFB1 (gene 7040)
Description: BSK_BE3C_TGFb1: BioMAP Diversity Plus: BE3C Assay for Transforming growth factor beta 1 (TGFb1) Biomarker Activity (AID 2283036;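 as to outcome: TGF-b1 protein level measured by ELISA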). To be noted: primary human bronchial epithelial cells; actives raise or lower the signal. In a few lines: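 Primary human lung bronchial epithelial cells; compound exposure 24 h; TGF-b1 by ELISA; bidirectional fit, DMSO baseline. Parallel SRB total-protein staining for cytotoxicity.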

Read-out in assay [7]: Plasminogen activator inhibitor-1 (PAI1), SERPINE1 (gene 5054)
The experiment in a line: BSK_BE3C_PAI1: BioMAP Diversity Plus: BE3C Assay for Plasminogen activator inhibitor-1 (PAI1) Biomarker Activity (AID 2283037). As to conditions: primary human bronchial epithelial cells; actives raise or lower the signal. The method in brief: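 Primary human lung bronchial epithelial cells; chemical dosing; 24 h; PAI-1 measured by ELISA; bidirectional fit referenced to DMSO as negative control.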

Read-out in assay [8]: urokinase plasminogen activator (uPA), PLAU (gene 5328)
The experiment in a line: BSK_BE3C_uPA: BioMAP Diversity Plus: BE3C Assay for urokinase plasminogen activator (uPA) Biomarker Activity (AID 2283038).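 As to outcome: uPA protein level quantified by ELISA in cell cultures; uPA read one day after compound addition.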 To be noted: primary human bronchial epithelial cells; actives raise or lower the signal. In a few lines: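 Primary human bronchial epithelial cells, uPA measured by ELISA 24 h after dosing. Bidirectional change relative to DMSO; cytotoxicity checked in parallel cultures by sulforhodamine B total-protein staining.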

Read-out in assay [9]: Urokinase-type plasminogen activator receptor (uPAR), PLAUR (gene 5329)
Description: BSK_BE3C_uPAR: BioMAP Diversity Plus: BE3C Assay for Urokinase-type plasminogen activator receptor (uPAR) Biomarker Activity (AID 2283039).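 As to outcome: uPAR protein level measured by ELISA on the cells; cells exposed to compound for one day before measurement.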 As to conditions: primary human bronchial epithelial cells; actives raise or lower the signal. In a few lines:
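Human bronchial epithelial primary cells; chemical exposure 24 h; uPAR by ELISA; bidirectional fit vs DMSO control.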

Read-out in assay [10]: Interleukin-6 (IL6), IL6 (gene 3569)
The experiment in a line: BSK_CASM3C_IL6: BioMAP Diversity Plus: CASM3C Assay for Interleukin-6 (IL6) Biomarker Activity for (AID 2283040). As to conditions: primary human coronary artery smooth muscle cells; actives raise or lower the signal.

Read-out in assay [11]: Tissue plasminogen activator (tPA), PLAT (gene 5327)
Description: BSK_BE3C_tPA: BioMAP Diversity Plus: BE3C Assay for Tissue plasminogen activator (tPA) Biomarker Activity (AID 2283041).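 As to outcome: tPA level quantified by ELISA one day after compound addition.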 As to conditions: primary human bronchial epithelial cells; actives raise or lower the signal. In a few lines: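 Primary human lung bronchial epithelial cultures receive test chemical; after 24 h, tPA is quantified by ELISA, and gain or loss of signal is fitted bidirectionally relative to DMSO baseline.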

Read-out in assay [12]: Interleukin-8 (IL8), CXCL8 (gene 3576)
The experiment in a line: BSK_CASM3C_IL8: BioMAP Diversity Plus: CASM3C Assay for Interleukin-8 (IL8) Biomarker Activity (AID 2283042).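 Also: IL-8 protein level quantified by ELISA.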 To be noted: primary human coronary artery smooth muscle cells; actives raise or lower the signal.

Read-out in assay [13]: Human Leukocyte Antigen - DR isotype (HLADR), HLA-DRA (gene 3122)
The experiment in a line: BSK_CASM3C_HLADR: BioMAP Diversity Plus: CASM3C Assay for Human Leukocyte Antigen - DR isotype (HLADR) Biomarker Activity (AID 2283043).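 Also: cell-surface HLA-DR protein level quantified by ELISA.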 As to conditions: primary human coronary artery smooth muscle cells; actives raise or lower the signal.

Read-out in assay [14]: Macrophage colony-stimulating factor (MCSF), CSF1 (gene 1435)
The experiment in a line: BSK_CASM3C_MCSF: BioMAP Diversity Plus: CASM3C Assay for Macrophage colony-stimulating factor (MCSF) Biomarker Activity (AID 2283044).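 Also: M-CSF protein amount quantified by ELISA after 24 h exposure.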 To be noted: primary human coronary artery smooth muscle cells; actives raise or lower the signal.

Read-out in assay [15]: Low-density lipoprotein receptor (LDLR), LDLR (gene 3949)
The experiment in a line: BSK_CASM3C_LDLR: BioMAP Diversity Plus: CASM3C Assay for Low-density lipoprotein receptor (LDLR) Biomarker Activity (AID 2283045).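 Also: LDLR protein level on the cell surface quantified by ELISA.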 To be noted: primary human coronary artery smooth muscle cells; actives raise or lower the signal.

Read-out in assay [16]: Monocyte Chemoattractant Protein-1 (MCP1), CCL2 (gene 6347)
Description: BSK_CASM3C_MCP1: BioMAP Diversity Plus: CASM3C Assay for Monocyte Chemoattractant Protein-1 (MCP1) Biomarker Activity (AID 2283046).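 Also: MCP-1 level quantified by ELISA 24 h after dosing.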 To be noted: primary human coronary artery smooth muscle cells; actives raise or lower the signal.

Assay [17] in a line: BSK_CASM3C_Proliferation: Cell Proliferation Assessment in the BioMAP Diversity Plus: CASM3C Assay (AID 2283047).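 Also: sulforhodamine B total protein stain as relative cell number at 560 nm; sub-confluent cells exposed 48 h before staining; fitted both ways against DMSO so gain or loss of cell number.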 To be noted: primary human coronary artery smooth muscle cells.
Read-out in assay [18]: Monokine induced gamma interferon (MIG), CXCL9 (gene 4283)
The experiment in a line: BSK_CASM3C_MIG: BioMAP Diversity Plus: CASM3C Assay for Monokine induced gamma interferon (MIG) Biomarker Activity (AID 2283048).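 Also: MIG protein level measured by ELISA.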 As to conditions: primary human coronary artery smooth muscle cells; actives raise or lower the signal.

Read-out in assay [19]: serum amyloid A (SAA), SAA1 (gene 6288)
Description: BSK_CASM3C_SAA: BioMAP Diversity Plus: CASM3C Assay for serum amyloid A (SAA) Biomarker Activity (AID 2283049).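 Also: SAA protein level quantified by ELISA.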 As to conditions: primary human coronary artery smooth muscle cells; actives raise or lower the signal.

The nature of assay [20]: BSK_CASM3C_SRB: Viability Assessment in the BioMAP Diversity Plus: CASM3C Assay (AID 2283050).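 Also: total protein by SRB staining as cytotoxicity measure in parallel cultures.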 To be noted: primary human coronary artery smooth muscle cells.

Five molecules from PubChem BioAssay (EPA / NIEHS) can be followed below.

A structure can be active in one record and inactive in another. The source made the active and inactive calls. The calls were made as follows: active = hit-call score of the fitted dose curve at least 0.9, where 1 is the maximum; inactive = score below 0.9.

The AC50 is the midpoint of the concentration-response curve, whichever way the signal moves.

Turning to `O=C(O)CCCOc1ccc(Cl)cc1Cl`, the outcome in assay [1], in assay [2], in assay [3], in assay [4], in assay [5] and in assay [6] was inactive. For the same molecule, the result in assay [7], in assay [8], in assay [9], in [10], in assay [11] and in [12] was inactive. The result in assay [13], in [14], in [15], in [16], in assay [17] and in assay [18] was inactive. Further, the outcome in assay [19] and in [20] was inactive.
On to `C#CCN1C(=O)COc2cc(F)c(N3C(=O)C4=C(CCCC4)C3=O)cc21`, for which the outcome in assay [1], in assay [3], in [4], in assay [5], in [6] and in [7] was inactive. In addition, the outcome in assay [8], in assay [9], in assay [10], in assay [11], in assay [12] and in assay [13] was inactive. Also, the result in [14], in assay [15], in assay [16], in assay [17], in assay [18] and in [19] was inactive. Moreover, the outcome in assay [20] was inactive. In addition, in assay [2], the half-maximal activity concentration (AC50) is 3.97 µM (active).
On to `COP(=S)(OC)Oc1ccc(SC)c(C)c1`, for which the outcome in assay [1], in assay [2], in assay [3], in assay [4], in [5] and in assay [6] was inactive. The outcome in [7], in assay [8], in [10], in [11], in assay [12] and in assay [13] was inactive. The outcome in assay [14], in assay [15], in assay [16], in assay [17], in assay [18] and in [19] was inactive. Further, the outcome in [20] was inactive. The half-maximal activity concentration (AC50) in assay [9] was 148 nM (active).
For `Oc1ccc(Cl)cc1Cc1ccccc1`, the AC50 was 23.8 µM (active) in assay [1]; 34.7 µM (active) [middle of 7 runs] in [2]; 31 µM (active) [middle of 6 runs] in [3]; 35.3 µM (active) [middle of 7 runs] in assay [4]; 37.3 µM (active) [middle of 7 runs] in assay [5]; 33.9 µM (active) [middle of 7 runs] in [6]. Besides, the half-maximal activity concentration (AC50) is 34.4 µM (active) [middle of 7 runs] in assay [7]; 36.3 µM (active) [middle of 7 runs] in [8]; 32.1 µM (active) [middle of 7 runs] in assay [9]; 30.5 µM (active) [middle of 4 runs] in assay [10]; 29.7 µM (active) [middle of 7 runs] in assay [11]; 31.5 µM (active) [middle of 5 runs] in assay [12]. The AC50 in assay [13] was 31.1 µM (active) [middle of 7 runs]; in assay [14], 29.6 µM (active) [middle of 7 runs]; in assay [15] it was 29.1 µM (active) [middle of 5 runs]; in assay [16], 37.5 µM (active) [middle of 4 runs]; in assay [17], 32.2 µM (active) [middle of 7 runs]; in assay [18] it was 32.7 µM (active) [middle of 6 runs]. The half-maximal activity concentration (AC50) was 31.1 µM (active) [middle of 6 runs] in assay [19] and 32.4 µM (active) [middle of 7 runs] in [20]. Also, the outcome in assay [1], in assay [10], in assay [12], in [15] and in [18] was inactive.
For the molecule `CNC(=O)/C=C(\C)OP(=O)(OC)OC`, the result in assay [1], in [2], in [3], in assay [4], in assay [5] and in assay [6] was inactive. The result in assay [7], in assay [8], in [9], in [10], in [11] and in [12] was inactive. Besides, the result in [13], in assay [14], in assay [15], in assay [16], in [17] and in [18] was inactive. Besides, the outcome in assay [19] and in assay [20] was inactive.
